# Test results as given in the supplement of paper PMC10981050.
# Values joined by “and” are separate entries in the source; they are usually repeats but may differ in a detail not shown here. Identical values can stand only once. Counter-ions that a name gives are not always drawn.
# Key:
# Assay in all cases: cell viability relative to vehicle control; higher = less cytotoxic
# Settings in all cases: 10 µM
# K562 = test system: K562
# Outline: (§1)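 After removal of identity-inconsistent compounds, the Selleck bioactive, kinase and epigenetic probe libraries were screened on CRISPR-edited mutant clones and isogenic wild-type clones of four leukaemia lines. Plates were 384-well, each well holding 2000 cells in 50 µL medium and receiving a single 10 µM acoustically dispensed dose. CellTiter-Glo luminescence was read 48 h later, after the supernatant was taken off. Genedata Screener was used to express viability as percent of the on-plate vehicle control.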
# MARIMO = test system: MARIMO
# Outline: as §1
# MOLM14 = test system: MOLM14
# Outline: as §1
# OCI-AML2 = test system: OCI-AML2
# Outline: as §1
Compound,cell viability (K562; SRSF2 genotype: SRSF2 P95H/wt),cell viability (K562; SRSF2 genotype: SRSF2 wt/wt),cell viability (MARIMO; SRSF2 genotype: SRSF2 P95H/wt),cell viability (MARIMO; SRSF2 genotype: SRSF2 wt/wt),cell viability (MOLM14; SRSF2 genotype: SRSF2 P95H/wt),cell viability (MOLM14; SRSF2 genotype: SRSF2 wt/wt),cell viability (OCI-AML2; SRSF2 genotype: P95H/wt),cell viability (OCI-AML2; SRSF2 genotype: wt/wt)
CC/C(=C(\c1ccccc1)c1ccc(OCCN(C)C)cc1)c1ccccc1 [Tamoxifen Citrate (Nolvadex)],82.2% and 76.4%,93%,80%,74.3%,74.5%,81.8%,69.7%,74.5%
O=C1c2cccc(O)c2C(=O)c2c(O)cc(CO)cc21 [Aloe-emodin],92.1% and 94.9%,83.3%,95.1%,94.8%,92.4%,95.5%,82.5%,76.4%
CN1CC[C@@H](NC(=O)Nc2ccc(C#N)cc2)C[C@@H]1c1nc2ccccc2[nH]1,98.5% and 104%,107%,104%,109%,98.8%,100%,98.1%,112%
O=C(O)c1cn(C2CC2)c2cc(Cl)c(F)cc2c1=O [Fluoroquinolonic Acid],108% and 104%,108%,97.5%,101%,104%,110%,104%,110%
CO[C@@H]1[C@@H](OC)[C@H](C)[C@@](O)(CC(=O)O)O[C@H]1[C@H](C)[C@H]1O[C@@]2(CC[C@@](C)([C@H]3CC[C@@](C)([C@@H]4O[C@@H]([C@H]5O[C@](C)(O)[C@H](C)C[C@@H]5C)C[C@@H]4O[C@@H]4C[C@H](OC)[C@@H](OC)[C@H](C)O4)O3)O2)C[C@H](O)[C@H]1C [Maduramycin Ammonium],3.55% and 4.75%,8.25%,22.7%,17.7%,25.6%,22.5%,1.54%,8.79%
C[n+]1c2ccccc2nc2ccccc21 [Phenazine methosulfate],6.28% and 2.85%,13.5%,4.9%,8.06%,2.87%,1.78%,2.71%,4.56%
C=C(C)C1CC=C(C=NO)CC1 (stereo not drawn) [Perillartine],100%,98.3%,104%,105%,93%,99.8%,100%,112%
COc1cc(O)c2c(c1)oc(=O)c1c3cc(O)c(O)cc3oc21 [Wedelolactone],84.6% and 90.9%,76.1%,87.2%,102%,61.3%,67.2%,68.3%,82.1%
CCNC(=O)[C@@H]1CCCN1C(=O)[C@H](CCCN=C(N)N)NC(=O)[C@H](CC(C)C)NC(=O)[C@@H](CC(C)C)NC(=O)[C@H](Cc1ccc(O)cc1)NC(=O)[C@H](CO)NC(=O)[C@H](Cc1c[nH]c2ccccc12)NC(=O)[C@H](Cc1cnc[nH]1)NC(=O)[C@@H]1CCC(=O)N1 [S3718 Leuprolide Acetate.cdx],104% and 107%,102%,110%,112%,103%,105%,102%,108%
COC[C@H]1C[C@@H](c2nc(-c3ccc4c(c3)COc3cc5c(ccc6nc([C@@H]7CC[C@H](C)N7C(=O)[C@@H](NC(=O)OC)C(C)C)[nH]c65)cc3-4)c[nH]2)N(C(=O)[C@H](NC(=O)OC)c2ccccc2)C1 [Velpatasvir],95.6% and 98.5%,87.6%,88.2%,91.6%,90.1%,93.5%,98%,93.6%
C[C@H]1C[C@@H]2[C@H]([C@@H](O)C[C@@]3(C)[C@H]2CC[C@]3(O)C(=O)CO)[C@@]2(C)C=CC(=O)C=C12 [Methylprednisolone],100% and 106%,103%,110%,103%,95.8%,98.8%,99.8%,107%
N#Cc1c(O)c2c(-c3ccc(-c4ccccc4O)cc3)csc2[nH]c1=O,102% and 100%,103%,99.1%,103%,104%,99%,93.1%,101%
NC1=N[C@@]2(c3cc(NC(=O)c4ccc(F)cn4)ccc3F)COC[C@H]2CS1,94.7% and 91.1%,86.1%,89.6%,98.4%,99.7%,94.2%,94.4%,92.6%
COc1ccccc1N1CCN(CCN2C(=O)CC3(CCCC3)CC2=O)CC1 [BMY 7378 Dihydrochloride],98.9% and 100%,91.1%,95.3%,106%,99.9%,95.2%,89.4%,105%
CCOC(=O)[C@H](CCc1ccccc1)N[C@H]1CCc2ccccc2N(CC(=O)O)C1=O [Benazepril hydrochloride],109% and 106%,108%,101%,111%,95.9%,98.9%,93.3%,102%
CC(=O)OCC(=O)[C@@]1(O)CC[C@H]2[C@@H]3CCC4=CC(=O)CC[C@]4(C)[C@@]3(F)[C@@H](O)C[C@@]21C [Fludrocortisone acetate],110% and 103%,104%,105%,109%,111%,102%,113%,119%
O=c1cc(CN2CCOCC2)occ1OCCCCCSc1ccnc2cc(C(F)(F)F)ccc12,59.9% and 65.2%,60.1%,49.4%,37.7%,58.9%,68.5%,27.6%,34.3%
Nc1ccc(S(N)(=O)=O)cc1 [Sulfanilamide],99.1% and 101%,98.9%,102%,107%,96.2%,102%,102%,110%
C=CC(=O)N1C[C@H](Nc2ncnc3[nH]ccc23)CC[C@@H]1C,96.3% and 105%,102%,94.5%,97.7%,81.1%,93.8%,86.8%,91.6%
N[C@@H](C(=O)N[C@@H]1C(=O)N2C(C(=O)O)=C(Cl)CS[C@H]12)c1ccccc1 [Cefaclor],109% and 110%,113%,104%,104%,108%,106%,112%,123%
O=C(c1ccc(OCCCc2c[nH]cn2)cc1)C1CC1 [Ciproxifan Maleate],89.3% and 91.3%,87.7%,85.2%,90.4%,95.9%,93.9%,71.8%,83.4%

Compound,cell viability (K562; SRSF2 genotype: SRSF2 P95H/wt),cell viability (K562; SRSF2 genotype: SRSF2 wt/wt),cell viability (MARIMO; SRSF2 genotype: SRSF2 P95H/wt),cell viability (MARIMO; SRSF2 genotype: SRSF2 wt/wt),cell viability (MOLM14; SRSF2 genotype: SRSF2 P95H/wt),cell viability (MOLM14; SRSF2 genotype: SRSF2 wt/wt),cell viability (OCI-AML2; SRSF2 genotype: P95H/wt),cell viability (OCI-AML2; SRSF2 genotype: wt/wt)
Cc1cccc(Nc2nc(N[C@@H]3CCCC[C@@H]3N)ncc2C(N)=O)c1,50.9% and 56.3%,63.7%,47.4%,44.7%,22%,20.7%,4.23%,14.4%
CCCCOc1ccc(C(=O)CCN2CCCCC2)cc1 [Dyclonine hydrochloride],80.7% and 80.8%,80.6%,77.8%,68.7%,49.2%,76.4%,64.5%,64.2%
CNC[C@H](O)c1cccc(O)c1 [Phenylephrine hydrochloride],103% and 114%,109%,104%,104%,101%,109%,106%,103%
COc1ccccc1 [Anisole],96.8% and 90.2%,102%,98.6%,101%,94.6%,101%,99.5%,110%
O=C1CCCC(=O)C1C(=O)c1ccc(C(F)(F)F)cc1[N+](=O)[O-] [Nitisinone],105%,108%,103%,109%,104%,108%,110%,111%
CCOc1cc(C(=O)N2CCC(N3CCN(C)CC3)CC2)ccc1Nc1ncc2c(n1)N(C1CCCC1)c1ccccc1C(=O)N2C,10.3% and 7.13%,15.2%,35.2%,35.2%,0.3%,0.37%,2.24%,10.6%
Oc1ccc(CC2NCCc3cc(O)c(O)cc32)cc1 (stereo not drawn) [Higenamine hydrochloride],92.4% and 103%,98%,105%,98.5%,79.8%,89.7%,94.9%,102%
Cn1c(O)c(C2=c3ccccc3=NC2=O)c2ccccc21 [Meisoindigo],22.4% and 19.2%,43.4%,0.73%,0.66%,0.36%,0.48%,0.36%,0.46%
O=c1cc(N2CCOCC2)oc2c(-c3ccc4c(c3)OCCO4)csc12,39.4% and 50.7%,46.9%,36.4%,30.9%,15.7%,18.2%,3.38%,11.7%
O=C1CC(=O)c2c(Cl)c(Cl)c(Cl)c(Cl)c21,92.3% and 95%,92.2%,99.7%,96.6%,95.3%,93.7%,99.7%,104%
NC(=O)OCC(COC(N)=O)c1ccccc1 [Felbamate],93% and 95%,94.4%,81.9%,100%,93.4%,89.4%,96.5%,113%
C=C1/C(=C\C=C2/CCC[C@]3(C)[C@@H]([C@H](C)CCCC(C)(C)O)CC[C@@H]23)C[C@@H](O)C[C@@H]1O [Calcitriol (Rocaltrol)],81.2% and 89.8%,88.2%,66.9%,66.5%,65.4%,62.6%,64.9%,76.3%
COc1ccc(S(=O)(=O)Nc2cccnc2Nc2ccc(O)cc2)cc1,16.4% and 39.8%,36.7%,7.19%,9.01%,16.8%,5.56%,9.51%,11.2%
O=C(O)c1ccc(O)cc1 [4-Hydroxybenzoic acid],93.3% and 100%,98.8%,93.4%,97.5%,98.4%,99.5%,87%,102%
Nc1nc(CC(=O)Nc2ccc(CCNC[C@H](O)c3ccccc3)cc2)cs1 [Mirabegron (YM178)],102% and 111%,107%,103%,114%,101%,103%,110%,93.1%
CC(=O)NC(CC(C)C)C(=O)O (stereo not drawn) [Acetylleucine],91.4% and 98.5%,97%,103%,93.4%,101%,94.8%,92.2%,95.4%
C[C@]12CC[C@@H]3c4ccc(O)cc4CC[C@H]3[C@@H]1CCC2=O [Estrone],100% and 92.7%,103%,94.5%,96.6%,101%,99.1%,101%,113%
CCn1c(=O)c(-c2ccc(Cl)cc2Cl)cc2cnc(Nc3ccc(N4CCNCC4)c(F)c3)nc21,1.46% and 1.57%,3.22%,4.24%,2.21%,0.53%,0.81%,0.95%,1.2%
CCNC(=O)Nc1ccc(-c2nc(N3CCOC[C@@H]3C)c3c(n2)C(C)(C)S(=O)(=O)C3)cc1,40% and 38.6%,34.4%,56.9%,51%,33.5%,26.9%,29.6%,32%
C[C@H]1[C@H](C)CC[C@]2(C(=O)O[C@@H]3O[C@H](CO[C@@H]4O[C@H](CO)[C@@H](O[C@@H]5O[C@@H](C)[C@H](O)[C@@H](O)[C@H]5O)[C@H](O)[C@H]4O)[C@@H](O)[C@H](O)[C@H]3O)CC[C@]3(C)C(=CC[C@@H]4[C@@]5(C)C[C@@H](O)[C@H](O)[C@@](C)(CO)[C@@H]5[C@H](O)C[C@]43C)[C@H]12 [Madecassoside],106% and 105%,103%,99.8%,111%,97.8%,106%,99.9%,110%
